Compound activity from PubChem.
The list is not random: actives were taken first. Their share in the collection is about 3.5%.
MITF inh: inhibitors of human MITF; O75030; AlphaScreen MITF homodimerization, bead proximity signal; inhibition, % at 2.6 µM; actives 0.91% (n = 650,000); in the data active means inhibition above about 50%;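 further: 0% = vehicle wells with protein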
GPR151 ag: activates the human receptor GPR151 | actives 1% (n = 650,000) | Q8TDV0 | activation, % at 11.2 µM | AID 1508602 | PathHunter beta-arrestin GPR151 cells, luminescence; in the data active means activation above about 4.9%;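 further: 0% = median of compound wells and 100% = cells with positive control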
FBW7 activator: activators of human E3 ligase FBW7 | actives 0.13% (n = 650,000) | Q969H0 | AlphaScreen FBW7–phospho-cyclin E peptide binding, activator screen | AID 1259310 | normalized activity (activation), % at 26.1 µM; in the data active means normalized activity above about 1.9%;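 further: purified mutant Fbw7 with reduced substrate affinity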
TEAD-YAP inh: TEAD-YAP interaction inhibition; HEK-TIYL cells, TEAD-Gal4/YAP UAS-luciferase luminescence; actives 1.4% (n = 640,000); inhibition, % at 9.12 µM; in the data active means inhibition above about 32%;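 further: 0% = median of test compound wells and 100% = reference inhibitor wells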
GPR151 confirm: human GPR151 activation, confirmation screen. shares compounds with GPR151 ag. 6,700 tested, under 10 active. activation, % at 11.2 µM. GPR151 PathHunter beta-arrestin cells, luminescence, 90 min; % of EA-reagent control over plate median;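 active means mean percent activation across replicates above the confirmation screen cutoff of 4.91%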
GPR119 ag: GPR119 activation, counter-screen for GPR151 activators. GPR119 PathHunter beta-arrestin cells, luminescence, 90 min; 0 = compound-well median, 100 = enzyme-acceptor control. shares compounds with GPR151 ag. actives 0.3% (n = 6,700). activation, % at 11.2 µM;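 active means mean percent activation in the counterscreen above 29.09%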;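 further: counterscreen on off-target GPR119 to flag nonselective hits from the GPR151 activator screen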
Target sequence (Q8TDV5 whole entry, looked up): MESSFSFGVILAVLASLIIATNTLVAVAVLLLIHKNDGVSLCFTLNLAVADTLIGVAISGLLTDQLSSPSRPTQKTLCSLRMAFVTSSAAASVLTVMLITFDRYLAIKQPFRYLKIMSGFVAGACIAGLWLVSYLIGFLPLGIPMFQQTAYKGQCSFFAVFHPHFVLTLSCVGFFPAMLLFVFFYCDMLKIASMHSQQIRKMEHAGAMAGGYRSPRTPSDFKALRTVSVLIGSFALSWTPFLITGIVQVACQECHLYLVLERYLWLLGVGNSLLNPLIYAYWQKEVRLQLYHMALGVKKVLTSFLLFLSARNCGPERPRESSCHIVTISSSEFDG
An asterisk follows results filed as active; nt = no result shown; ! = a repeat was not active.

SMILES	MITF inh	GPR151 ag	FBW7 activator	TEAD-YAP inh	GPR151 confirm	GPR119 ag
CC1=C(C(=O)OC2CCCCC2)C(c2ccccc2Cl)C2=C(CC(c3ccccc3)CC2=O)N1 (configuration not stated)	-5	2	0	3	nt	nt
O=C(Cn1nc2c3ccccc3nc(Cc3ccccc3)n2c1=O)NC1CC1	-11	-1	0	5	nt	nt
Cc1cc(C)c2c(c1)Cc1cc3ccccc3nc1-2	5	1	0	-15	nt	nt
C=CCN(c1ccc(C(=O)OCC)cc1)S(C)(=O)=O	1	4.9*	0	-6	0	-3
CN1CCN(C2=CC(=[N+]3CCCCC3)CC(C)(C)C2)CC1	7	-1	0	1	nt	nt
O=C(CCc1nnc(CCc2c[nH]c3ccccc23)o1)N1CCCCCCC1	0	6.6*	0	-4	0	0
O=C(c1ccccc1NS(=O)(=O)c1ccc(Br)s1)N1CCCC1	15	5.0*	0	2	-1	-7
CC1(C)OC(=O)C(=CNC(CCCN=C(N)N)C(=O)Nc2ccc([N+](=O)[O-])cc2)C(=O)O1 (configuration not stated)	5	0	0	6	nt	nt
CCc1ccc(OC(=O)c2ccc(C(=O)Oc3ccc(CC)cc3)nc2)cc1	-20	5.4*	0	9	0	-3
Oc1ccc(O)cc1	-4	5.1*!	0	-27	0	-7
CN(CCO)c1ccc(/C=N/NC(=O)c2cc3c(s2)CCCC3)cc1	-4	6.2*	0	-9	0	-6
COc1ccccc1NC(=O)C(=O)N/N=C/c1ccc(C(=O)O)cc1	14	5.3*	0	4	0	-5
COC(=O)c1ccc(/C=N/NS(=O)(=O)c2cc(C)ccc2C)cc1	-9	5.9*	0	11	-1	-9
O=C(Nc1cccc([N+](=O)[O-])c1)c1ccco1	-1	-1	0	2	nt	nt
CC(=O)Nc1ccc(NC(=O)COc2ccc(Br)cc2Cl)cc1	-9	-1	0	-18	nt	nt
CC(C)(C)c1ccc(C(=O)NNC(=O)c2cc([N+](=O)[O-])cc([N+](=O)[O-])c2)cc1	7	0	0	4	nt	nt
CCOC(=O)CC(=O)c1c(C)[nH]c(C(=O)OCC)c1C	4	0	0	-2	nt	nt
CN1CSC2=C(C#N)C(c3cccc(OCc4ccccc4)c3)CC(=O)N2C1 (configuration not stated)	8	8.7*	0	-4	0	-7
O=[N+]([O-])c1ccc2nc3c4ccccc4n(Cc4ccccc4)c3cc2c1	-8	0	0	-7	nt	nt
COc1cc(/C=C2/NC(=O)NC2=O)c(Br)cc1O	-2	0	0	10	nt	nt
C=CCNC(=O)NC(=O)COC(=O)CC(NC(N)=O)c1ccc(Cl)cc1 (configuration not stated)	-3	4.9*	0	2	1	4
C/C(=N\NC(=O)c1ccc(C(=O)N/N=C(\C)c2ccc(F)cc2)cc1)c1ccc(F)cc1	7	1	0	-3	nt	nt
COc1ccc(CN2CCN(Cc3cnc(-c4ccccc4)s3)CC2CCO)cc1C (configuration not stated)	-5	6.7*	0	13	0	-4
COc1ccc(NC(=O)CN2C(=O)C(c3ccccc3)Oc3cccnc32)cc1OC (configuration not stated)	-4	6.3*	0	-3	0	0
O=C(NCc1ccccc1)c1cnc2cc(-c3cn[nH]c3)ccn12	1	6.2*	0	-10	0	12
CCOC(=O)C1=C(C)NC(=S)NC1c1ccc(OCC(=O)OC)cc1 (configuration not stated)	16	0	0	1	nt	nt
COc1ccc(-c2nc3cc(Cl)ccc3o2)cc1OC	8	5.8*	0	-44	1	-2
COCCN1C(=O)CC[C@@]23C1=NC(C(=O)OC)=C(C(=O)OC)[C@@H]2N(C)c1ccccc13	15	6.9*	0	nt	1	8
O=C1c2cccnc2C(=O)N1Cc1ccc(S(=O)(=O)NC2CCCCCC2)s1	8	2	0	-10	nt	nt
Cc1cc2ncn(CCC(=O)NC(C)(C)C)c2cc1C	6	5.3*	0	17	0	8
